The whole screen tested about 220,000 compounds, of which about 2,400 (1.1%) were called active. Inconclusive results (about 7%) are left out. This excerpt belongs to a sample that is enriched for actives. A number with no mark means an inactive call. Calls follow the shape of the dose curve; as a rule, active = well fitted inhibition curve with a large enough effect; inconclusive = small, poorly fitted or top-dose-only effect, or effect the other way; inactive = no such curve, though single readings can be large or run the other way.
Assay: qHTS Multiplex Assay to Identify Dual Action Probes in a Cell Model of Huntington: Aggregate Formation (GFP); also: nearly all actives have a fitted effect of over 60% in size
Conditions: PC12 HttQ103-GFP aggregates, Acumen cytometry, 40 h; series mostly up to 9.22 µM; activity change, negative = inhibition: at the top concentration
In short: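 Ecdysone-promoter PC12 model expressing HTT exon 1 Q103 fused to GFP, induced by tebufenozide at 100 nM final. Compounds titrated; aggregates sized 1–25 µm scored on a 488 nm laser cytometer.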
% is scaled to controls: 0 for no effect and ±100 for the full control effect; potency is read from the fitted curve at half-maximal effect.

Row | SMILES | activity change, negative = inhibition | Potency
1 | O=C1C2C3C=CC(C4CC34)C2C(=O)N1/N=C/c1ccc(-c2ccccc2[N+](=O)[O-])o1 (stereo not drawn) | – | 25.1 µM (active)
2 | Brc1ccc(-c2nn[nH]n2)cc1 | 11.1% | –
3 | CC(NC(=S)Nc1ccccc1)C(c1cccs1)N1CCOCC1 (stereo not drawn) | -9.73% | –
4 | COc1ccc(Cc2cc(-c3ccc(F)cc3)n[nH]c2=O)cc1 | -2.71% | –
5 | Cc1ccc(Cn2c(SCC(=O)N/N=C/c3ccccc3OCC(=O)O)nc3ccccc32)cc1 | 17.6% | –
6 | COc1ccc2[nH]c(=S)cc(C)c2c1 | 19.9% | –
7 | O=C(NCCCN1CCOCC1)c1ccc(N2CCCC2)c([N+](=O)[O-])c1 | 3.94% | –
8 | O=C(O)CCCCCNc1ncnc2ccc(Br)cc12 | -18.6% | –
9 | CN(Cc1nc(-c2cnccn2)no1)Cc1n[nH]c2c1CCCCC2 | 3.15% | –
10 | CCOc1cc2c(Cl)ncnc2c(OCC)c1OCC | -18.2% | –
11 | N#Cc1ccc(C(=O)Nc2nc(-c3cccs3)c(C(=O)C(F)(F)F)s2)cc1 | – | 2.82 µM (active)
12 | COc1ccc(N(Cc2ccccc2)S(=O)(=O)c2cccc(C(=O)O)c2)cc1 | 39.5% | –
13 | CSc1nc(C)cc(SC(C(C)=O)C(=O)Nc2ccccc2)n1 (stereo not drawn) | -11.8% [at 46.1 µM] | –
14 | O=C(O)c1ccc(/C=N/Nc2nc(N3CCCCC3)nc(N3CCCCC3)n2)cc1 | -22.3% | –
15 | Cc1ccc(-c2ncc(Cl)cc2-c2ccc(S(C)(=O)=O)cc2)cn1 | 1.61% [at 46.1 µM] | –
16 | COc1ccc(NC(=O)C(C)SCc2ccccc2)cc1 (stereo not drawn) | 9.72% | –
17 | COCc1cc(=O)[nH]c(SC)n1 | -34.4% | –
18 | O=C(C1=C(O)C(=O)N(CCOCCO)C1c1ccccn1)c1cccs1 (stereo not drawn) | -9.5% | –
19 | CCN(CC(=O)Nc1ccc(S(=O)(=O)N2CCCC2)cc1)CC(=O)Nc1cccc(OC)c1 | -1.97% | –
20 | Cc1ccc(C(=O)NNc2ncnc3ccccc23)cc1 | -15% | –
21 | Cc1nc2ccc(C(=O)O)cc2[nH]1 | 2.47% [at 46.1 µM] | –
22 | CC(=O)Nc1ccc(C(=O)/C=C/c2ccc[nH]2)cc1 | – | 11.2 µM (active)
23 | Cc1nnc(-c2ccc(Oc3ccc(C)c(C)c3)c([N+](=O)[O-])c2)o1 | – | 11.2 µM (active)

Row | SMILES | activity change, negative = inhibition | Potency
24 | Cc1cc(NCc2cccnc2)no1 | -1.89% | –
25 | CCOC(=O)c1ccc(N=C2SC(C(=O)NC)CC(=O)N2CCc2ccccc2)cc1 (stereo not drawn) | -13.4% | –
26 | Nc1ccc(C(=O)OCC(=O)NC2CCS(=O)(=O)C2)cc1[N+](=O)[O-] (stereo not drawn) | 1.88% | –
27 | Cn1c(=O)c2c(nc(OCc3cccnc3)n2Cc2ccccc2)n(C)c1=O | – | 12.6 µM (active)
28 | O=C(O)CCC(=O)Nc1nc2ccc([N+](=O)[O-])cc2s1 | -9.22% [at 46.1 µM] | –
29 | CCN(CCNC(=O)C1=C(C)C(=O)OC12CCC(C)CC2)c1ccccc1 (stereo not drawn) | -10.9% | –
30 | Cc1ccc(S(=O)(=O)N2CCN(C(=O)COC(=O)c3c(C)noc3C)CC2)c(C)c1 | -9.73% | –
31 | C/C(=N\OCC(=O)O)c1ccc(Cl)cc1 | 1.57% | –
32 | Cn1cc(S(=O)(=O)NC(c2ccccc2)c2ccccc2)c(=O)n(C)c1=O | 25.8% | –
33 | Oc1c(Cl)cc(Cl)c(Cl)c1Cc1c(O)c(Cl)cc(Cl)c1Cl | – | 5.62 µM (active)
34 | CC(=O)NC(=O)c1ccccc1O | 1.25% [at 46.1 µM] | –
35 | N#C/C(=C/c1ccc(-c2ccccc2[N+](=O)[O-])o1)C(=O)NCCN1CCCCC1 | -12.2% | –
36 | CC(C)n1cnc2c(Nc3cccc(Cl)c3)nc(N(CCO)CCCO)nc21 | 10.2% | –
37 | O=C(O)Cc1ccc(-c2ccccc2)cc1 | 4.1% [at 46.1 µM] | –
38 | CCCc1ccc(-c2c(C)sc(NC(=O)c3ccnn3C)c2C#N)cc1 | – | 7.08 µM (active)
39 | Cc1ccc2c(c1)c1ncnc(N3CCc4ccccc4C3)c1n2C | – | 11.2 µM (active)
40 | O=C(O)CSCC(=O)Nc1cccc(C(F)(F)F)c1 | 13.9% [at 46.1 µM] | –
41 | c1coc(CNc2ncnc3ccccc23)c1 | – | 7.94 µM (active)
42 | O=C(c1ccccc1-c1ccccc1)N1CCOCC1 | 1.58% [at 46.1 µM] | –
43 | Cc1ccc(NC(=O)C/C(N)=N/O)cc1Cl | -5.66% | –
44 | C/C(=N\NC(=O)Cc1ccc(F)cc1)c1ccc(F)cc1 | -15.3% [at 46.1 µM] | –
45 | CCCCSc1nc2ccccc2[nH]1 | -0.277% | –
46 | NC(=O)c1ccc(NC(=O)COC(=O)c2ccc([N+](=O)[O-])cc2)cc1 | 13.2% | –

Row | SMILES | activity change, negative = inhibition | Potency
47 | O=C(Nc1cccc(C(F)(F)F)c1)c1cnccn1 | -11% | –
48 | COCCn1c(C)cc(C(=O)CSc2nc3ccccc3c(=O)n2C(C)COC)c1C (stereo not drawn) | -9.69% [at 46.1 µM] | –
49 | CCn1c2ccccc2c2cc(NC(=O)CNC)ccc21 | -17.5% | –
50 | COC(=O)c1sc(C(F)(F)F)c(-c2ccccc2)c1S(=O)(=O)N(C)C | 7.84% | –
51 | CN(c1ccccc1)S(=O)(=O)c1cc(C(=O)OCC(=O)N2CCN(C(=O)c3ccco3)CC2)ccc1Cl | 2.29% [at 46.1 µM] | –
52 | CC1=CC(C)(C)NC(=S)N1NC(=O)c1ccccc1Cl | -29.3% | –
53 | CC(=O)NC(=S)Nc1ccc(NC(=O)c2cccnc2)cc1 | -4.87% | –
54 | Cn1c(CSCC(=O)Nc2ccccc2)nnc1SCc1ccccc1 | -3.46% | –
55 | CC(C)(C)NC(=O)/C(=C/c1cccnc1)NC(=O)c1ccco1 | 22.8% | –
56 | Cc1nc2ccccc2c(-c2ccccc2)c1C(=O)c1ccccc1 | -13.7% [at 46.1 µM] | –
57 | CC(C)/C=N/NC(=O)c1cc(Br)ccc1O | – | 8.91 µM (active)
58 | O=C(NCc1cccnc1)C(=O)Nc1nc(-c2ccccc2)cs1 | -4.94% | –
59 | Cc1noc(C)c1C(=O)OCC(=O)/C=C1\N(C)c2ccccc2C1(C)C | -17% [at 46.1 µM] | –
60 | CCc1cc(CNC(=O)CC2C(=O)NCCN2Cc2ccccc2C(F)(F)F)on1 (stereo not drawn) | -15.2% | –
61 | COc1cc2c(cc1OC)CC(=O)N(CCCN(C)C[C@H]1Cc3cc(OC)c(OC)cc31)CC2 | 17.7% [at 46.1 µM] | –
62 | Cc1c(NC(=O)CN2C(=O)C(=O)N(Cc3ccccc3)C2=O)c(=O)n(-c2ccccc2)n1C | 0.334% | –
63 | Brc1ccc2ncnc(NCc3cccnc3)c2c1 | – | 1.78 µM (active)
64 | Cc1cnc(NC(=O)CSc2c(Cl)cccc2Cl)s1 | -1.32% [at 46.1 µM] | –
65 | O=C(/C=C/Nc1ccc(S(=O)(=O)Nc2cnc3ccccc3n2)cc1)c1cccnc1 | -17.6% | –
66 | COc1cccc(NC(=O)c2ccc(S(=O)(=O)N(C)C)cc2)c1 | 11% [at 46.1 µM] | –
67 | O=C(O)c1cccnc1Sc1ncnc2sc3c(c12)CCC3 | -1.62% | –
68 | CC(C)(C)c1cc(C(=O)NN)n(Cc2ccc(Cl)cc2Cl)n1 | -29.8% | –
69 | Cc1ccccc1Nc1c(-c2ccccc2)nc2ncccn12 | 18.6% | –

Row | SMILES | activity change, negative = inhibition | Potency
70 | Cc1cc(-c2ccc(/C=N/n3cnnc3)o2)c([N+](=O)[O-])cc1C | 3.65% [at 46.1 µM] | –
71 | Fc1ccc(-c2csc(-c3ccc(C4SCCS4)cc3)n2)cc1F | -8.2% | –
72 | O=C(Nc1ccncc1)c1c(F)cccc1F | – | 12.6 µM (active)
73 | COC(=O)c1ccc(COc2ccc(/C=N/NC(=O)C(=O)Nc3ccc(OC)cc3)cc2OC)o1 | 8.14% | –
74 | CC(C)(C)C(=O)NNC(=O)c1ccc(Oc2cc(Cl)cc(Cl)c2)o1 | -4.94% | –
75 | CN(C)/C=C/c1c(C#N)c(=O)ncn1Cc1ccccc1 | 13.8% [at 46.1 µM] | –
76 | O=C(Nc1ccc(N2CCOCC2)nc1)c1c(F)cccc1F | 10.4% | –
77 | COc1cc(NC(=O)c2cccnc2SC)cc(OC)c1 | -3.73% [at 46.1 µM] | –
78 | COc1ccc(OCCC(=O)c2ccc(OC)cc2)cc1 | 18.6% | –
79 | O=C(Cc1c(F)cccc1Cl)Nc1ncc([N+](=O)[O-])s1 | – | 10 µM (active)
80 | O=C(NNS(=O)(=O)Cc1ccccc1)c1ccc([N+](=O)[O-])cc1 | -27.8% | –
81 | COc1ccc(CS(=O)/C(Cl)=C(/Cl)C(=O)Nc2ccc(OC)nc2)cc1 (stereo not drawn) | – | 5.01 µM (active)
82 | O=C(NCCN1CCOCC1)c1ccc2c(c1)N(Cc1ccc(Cl)cc1)CCS2 | -10.9% | –
83 | CN1/C(=C\C(=O)c2cccnc2Cl)C(C)(C)c2ccccc21 | -10.9% [at 46.1 µM] | –
84 | Cc1ccccc1NCC(=O)N/N=C\c1ccc([N+](=O)[O-])s1 | – | 11.2 µM (active)
85 | Cn1c(SCC(=O)N2CCCc3ccccc32)nc2ccccc2c1=O | – | 7.94 µM (active)
86 | CCOC(=O)c1cc(NC(=O)c2cccnc2)cc(C(=O)OCC)c1 | 2.09% [at 46.1 µM] | –
87 | CCOC(=O)N1CCN(C(=O)c2ccc3c(c2)N(Cc2ccc(C)cc2)CCS3)CC1 | – | 11.2 µM (active)
88 | Oc1ccc(Cl)c2c1CCC2 | 3.24% [at 46.1 µM] | –
89 | O=C(CS(=O)(=O)c1ccc(C(F)(F)F)cn1)NNC(=O)c1ccccc1 | -20.9% | –
90 | O=C(Nc1cc(Cl)cc(Cl)c1)C(NCCCO)c1ccccc1 (stereo not drawn) | 2.63% [at 46.1 µM] | –
91 | Cn1nc(C(F)(F)F)c(C(=O)Nc2cccc(C(F)(F)F)c2)c1SCc1ccc(Cl)cc1 | – | 12.6 µM (active)
92 | O=C(Nc1ccc(S(=O)(=O)Nc2nccs2)cc1)c1cc(=O)[nH]c2ccccc12 | -14.5% | –

Row | SMILES | activity change, negative = inhibition | Potency
93 | C=C(C)CNC(=S)Nc1ccc(S(=O)(=O)Nc2cnc3ccccc3n2)cc1 | 0% | –
94 | O=C(O)Cc1csc(NC(=O)CSc2nnnn2-c2ccc(O)cc2)n1 | -3.49% | –
95 | COCCOCCn1cnc2ccccc21 | -19.1% [at 46.1 µM] | –
96 | CCn1c(CN2C(=O)CSc3ccccc32)n[nH]c1=S | -2.01% | –
97 | O=C(CCCN1C(=O)/C(=C\c2ccccc2)SC1=S)Nc1ccccc1O | 22.3% | –
98 | CCC(C)N1C(=O)S/C(=C/c2ccc(Sc3nc4ccccc4[nH]3)o2)C1=O (stereo not drawn) | – | 10 µM (active)
99 | Cc1ccc(C(O)P(=O)(OC(C)C)c2ccc(N(C)C)cc2)cc1 (stereo not drawn) | 15.4% | –
100 | CCCCCCc1cc2cc(-c3nnc(-c4ccccc4)o3)c(=O)oc2cc1O | – | 5.01 µM (active)
101 | O=C(COc1ccccc1[N+](=O)[O-])N/N=C/c1ccc[nH]1 | 27.9% | –
102 | NC(=O)C(=O)N/N=C/c1ccc([N+](=O)[O-])o1 | -100% [at 46.1 µM] | –
103 | CCCCN(CCCC)CC(O)Cn1c2ccccc2c(=O)c2ccccc21 (stereo not drawn) | -13.4% | –
104 | COC(=O)c1ccccc1Sc1c(/C=N/OCc2ccc(Cl)cc2)c(C(F)(F)F)nn1C | -26.1% [at 46.1 µM] | –
105 | CC1CCN(c2c(NCc3ccc(C(=O)NCc4ccccc4)cc3)c(=O)c2=O)CC1 | 3.19% | –
106 | Cc1ncn2cc(-c3ccc(Cl)cc3Cl)[nH]c(=O)c12 | -41.8% | –
107 | COC(=O)c1ccc(CSc2ccccc2C)o1 | -0.648% [at 46.1 µM] | –
108 | Cn1nnc(NC(=O)CSc2ncn[nH]2)n1 | -1.4% [at 46.1 µM] | –
109 | COc1ccc(NC(=O)C2=NNC(=O)CC2)cc1S(=O)(=O)N1CCCCC1 | -9.93% | –
110 | COC(c1ccccc1)(c1ccccc1)C(Oc1nc(C)cc(C)n1)C(=O)O (stereo not drawn) | 12.9% [at 46.1 µM] | –
111 | Cc1ccc(-c2c[n+](=O)c3c(n2[O-])CCC3)cc1 | -12.9% | –
112 | CCc1ccc(NC(=O)N2CCN(c3ccccc3)CC2)cc1 | 6.28% [at 46.1 µM] | –
113 | CN(NC(=O)c1ccccc1F)c1nc(C(F)(F)F)nc2ccccc12 | -0.998% [at 46.1 µM] | –

Reference: PubChem BioAssay AID1688 (National Center for Advancing Translational Sciences (NCATS), 2009)
